Where “and” joins values, the source holds several entries; their conditions need not be identical. Equal entries are not always repeated. Results filed as inconclusive are left out. Calls of active or inactive are those of the source. Unless noted, calls follow the shape of the full dose curve.

Test [1] can be described thus: Primary qHTS for Huh7 cytotoxicity: counterscreen for inhibitors of MERS-S pseudotyped particle cell entry (AID 1479147). (In general: In qHTS, concentration-response curves come from the screen itself.)
Test [2] in a line: Primary qHTS for inhibitors of MERS-S pseudo-typed particle cell entry (AID 1479149). Also: nearly all actives have a fitted effect of over 60% in size. Also: potency is read from the fitted curve at half-maximal effect.
Test [3] can be described thus: Primary qHTS for Vero E6 cytotoxicity: counterscreen for inhibitors of SARS-S pseudo-typed particle cell entry (AID 1479150).
Test [4] is described as follows: Primary qHTS for inhibitors of La Crosse Virus (LACV) - induced cell death in SH-SY5Y cells (AID 1508616; active = well fitted curve in the direction sought with a large enough effect; an effect the other way counts as inactive or inconclusive;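 also: top concentration of the series differs between compounds; 0% = infected DMSO wells and 100% = uninfected DMSO wells; higher means more rescue of cells from virus-induced death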). An outline of the steps:
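Readout was luminescence from ATPLite 1step added after a 6-day LACV infection (0.01 MOI) of SH-SY5Y cells that had received pin-transferred compound 24 hr after seeding.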

Test [5] addresses Calcium and integrin-binding protein 1 (Homo sapiens) (UniProt Q99828). Briefly: Primary qHTS for Identification of Calcium Integrin Binding Protein 1 (CIB1) Competitor (AID 1508620; active = well fitted curve in the direction sought with a large enough effect; an effect the other way counts as inactive or inconclusive;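 also: GST tagged CIB1 binding a fluorescein labelled alphaIIb integrin peptide tracer; top concentration of the series differs between compounds; % is scaled to controls: 0 for no effect and ±100 for the full control effect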). A digest of the protocol: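 CIB1-GST (1 uM final) and compound incubated 15 min at room temperature before adding FITC-alphaIIb peptide tracer (100 nM final). Competition for binding read by fluorescence polarization (ex 480, em 540) after another 15 min at room temperature.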

Test [6] can be described thus: Primary qHTS for small molecule stabilizers of the endoplasmic reticulum resident proteome: Secreted ER Calcium Modulated Protein (SERCaMP) assay (AID 1508630; active = well fitted curve in the direction sought with a large enough effect; an effect the other way counts as inactive or inconclusive; also: % is scaled to controls: 0 for no effect and ±100 for the full control effect). A digest of the protocol:
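GLuc-SERCaMP-expressing SH-SY5Y cells, pretreated 16 h with compound, are challenged with thapsigargin to empty ER calcium stores; after 4 h, coelenterazine is added directly to the medium and luminescence is imaged.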

Test [7] can be described thus: A High-Content qHTS Against Drug Library for the Identification of Small Molecules that Inhibit DYT1 Early Onset Primary Dystonia-Associated Cell Pathology (AID 1645839). A digest of the protocol: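 In this high-content image screen, delE TorsinA mislocalization in inducible Flp-In 293 cells is scored as %pathology, with cell count serving as the counterscreen. Compound exposure lasts 48 h under tetracycline induction in reduced-serum medium.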

Test [8] deals with Cytochrome P450 2D6 (Homo sapiens) (UniProt P10635). Briefly: Cytochrome P450 family 2 subfamily D member 6 (CYP2D6) small molecule antagonists: luciferase biochemical (cell-free) qHTS assay (AID 1645840; active = well fitted curve in the direction sought with a large enough effect in the repeat runs; an effect the other way counts as inactive or inconclusive; also: nearly all actives have a fitted effect of over 55% in size; also: potency is read from the fitted curve at half-maximal effect). An outline of the steps:
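P450-Glo luminescent screen: recombinant CYP2D6 enzyme–proluciferin substrate mix preincubated with compound 10 min at room temperature, then NADPH regeneration added for 1 h at room temperature. Detection reagent added for 20 min; luciferin light read as relative luminescence units.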

The target of test [9] is Cytochrome P450 2C9 (Homo sapiens) (UniProt P11712). Briefly: Cytochrome P450 family 2 subfamily C member 9 (CYP2C9) small molecule antagonists: luciferase biochemical (cell-free) qHTS assay (AID 1645842; active = well fitted curve in the direction sought with a large enough effect in the repeat runs; an effect the other way counts as inactive or inconclusive; also: nearly all actives have a fitted effect of over 55% in size; also: potency is read from the fitted curve at half-maximal effect; as to activity change, negative = inhibition: % is scaled to controls: 0 for no effect and ±100 for the full control effect). A digest of the protocol: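 Luminescence, after 20 min with luciferin detection reagent, reflected CYP2C9 turnover during a 1 h NADPH-driven reaction at 37C. Enzyme-substrate mix contained 0.4% bovine serum albumin and was preincubated with compound 10 min at room temperature.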
Sequence of Cytochrome P450 2C9 (Homo sapiens) (P11712 whole entry, looked up): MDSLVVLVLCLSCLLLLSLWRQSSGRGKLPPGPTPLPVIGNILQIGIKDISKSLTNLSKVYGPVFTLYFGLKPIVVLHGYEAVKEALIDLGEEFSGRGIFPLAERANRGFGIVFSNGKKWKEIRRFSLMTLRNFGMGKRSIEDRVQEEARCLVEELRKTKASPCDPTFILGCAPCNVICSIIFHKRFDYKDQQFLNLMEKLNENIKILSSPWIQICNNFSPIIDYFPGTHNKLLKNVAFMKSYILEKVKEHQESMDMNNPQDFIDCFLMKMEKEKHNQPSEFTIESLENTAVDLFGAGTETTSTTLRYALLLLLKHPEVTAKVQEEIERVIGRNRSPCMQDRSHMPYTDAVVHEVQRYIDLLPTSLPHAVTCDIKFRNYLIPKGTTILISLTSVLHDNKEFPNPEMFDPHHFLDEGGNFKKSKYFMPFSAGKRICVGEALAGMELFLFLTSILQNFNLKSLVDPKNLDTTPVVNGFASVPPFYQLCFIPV

Test [10] in a line: Cytotoxicity counterscreen for inhibitors of SARS-CoV-2 cell entry (AID 1645845). Also: nearly all actives have a fitted effect of over 50% in size. A digest of the protocol: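 48 h compound treatment (after 1 h preincubation), HEK293-ACE2 cells, 37 C/5% CO2; ATP luminescence endpoint; normalized to cell wells and media blanks.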
A short description of test [11]: Primary qHTS to identify inhibitors of SARS-CoV-2 cell entry (AID 1645846). Also: nearly all actives have a fitted effect of over 45% in size. Also: potency is read from the fitted curve at half-maximal effect. Conditions: activity change, negative = inhibition: at 57.1 µM (top of the series) unless noted. An outline of the steps: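 Data are normalized to wells receiving SARS-CoV-2-S pseudoparticles and those given bald particles. Entry signal was luciferase luminescence in stable hACE2 Expi293F cells, 48 hr post-infection, after 1 hr compound pretreatment.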

The target of a further test is Papain (Carica papaya) (UniProt P00784). Briefly: Primary qHTS assay for inhibitors of the protease papain (AID 1645873; active = well fitted curve in the direction sought with a large enough effect; an effect the other way counts as inactive or inconclusive;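 also: papain turnover of Z-FR-AMC read as the AMC fluorescence gain over 10 min; % is scaled to controls: 0 for no effect and ±100 for the full control effect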).
Sequence of Papain (Carica papaya) (P00784 whole entry, looked up): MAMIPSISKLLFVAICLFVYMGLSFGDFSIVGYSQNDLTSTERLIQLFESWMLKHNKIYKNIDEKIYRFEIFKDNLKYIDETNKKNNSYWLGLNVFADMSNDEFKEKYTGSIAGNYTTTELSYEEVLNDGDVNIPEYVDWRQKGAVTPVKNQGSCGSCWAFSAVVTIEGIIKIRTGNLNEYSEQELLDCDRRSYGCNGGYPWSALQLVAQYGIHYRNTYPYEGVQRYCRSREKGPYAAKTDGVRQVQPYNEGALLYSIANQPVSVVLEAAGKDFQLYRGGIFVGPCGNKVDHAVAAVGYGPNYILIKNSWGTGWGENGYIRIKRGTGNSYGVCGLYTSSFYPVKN
Test [12] is described as follows: Confirmatory qHTS for VERO E6 Cytotoxicity Assay: Counterscreen for SARS-CoV-2 CPE Assay (AID 1508605). Also: nearly all actives have a fitted effect of over 60% in size. Also: potency is read from the fitted curve at half-maximal effect.
A short description of test [13]: VSVG counterscreen qHTS to identify inhibitors of SARS-CoV-2 cell entry (AID 1645847). Also: potency is read from the fitted curve at half-maximal effect; nearly all actives have a fitted effect of over 65% in size. A digest of the protocol: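 Counterscreen using VSV-G (not spike) pseudotyped MLV particles on ACE2-expressing Expi293F cells after 1 h compound preincubation; infection ran 48 h at 37 °C. Data normalized to VSV-G PP and bald-PP wells.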
In general terms: A counterscreen serves to expose hits that act by an unwanted route or on another target.

Sequence of Calcium and integrin-binding protein 1 (Homo sapiens) (Q99828 whole entry, looked up): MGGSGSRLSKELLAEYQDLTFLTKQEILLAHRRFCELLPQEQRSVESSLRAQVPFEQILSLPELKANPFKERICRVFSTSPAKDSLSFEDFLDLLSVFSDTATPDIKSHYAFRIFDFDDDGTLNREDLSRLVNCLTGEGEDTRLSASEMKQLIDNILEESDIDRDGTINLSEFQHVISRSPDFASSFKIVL
Sequence of Cytochrome P450 2D6 (Homo sapiens) (P10635 whole entry, looked up): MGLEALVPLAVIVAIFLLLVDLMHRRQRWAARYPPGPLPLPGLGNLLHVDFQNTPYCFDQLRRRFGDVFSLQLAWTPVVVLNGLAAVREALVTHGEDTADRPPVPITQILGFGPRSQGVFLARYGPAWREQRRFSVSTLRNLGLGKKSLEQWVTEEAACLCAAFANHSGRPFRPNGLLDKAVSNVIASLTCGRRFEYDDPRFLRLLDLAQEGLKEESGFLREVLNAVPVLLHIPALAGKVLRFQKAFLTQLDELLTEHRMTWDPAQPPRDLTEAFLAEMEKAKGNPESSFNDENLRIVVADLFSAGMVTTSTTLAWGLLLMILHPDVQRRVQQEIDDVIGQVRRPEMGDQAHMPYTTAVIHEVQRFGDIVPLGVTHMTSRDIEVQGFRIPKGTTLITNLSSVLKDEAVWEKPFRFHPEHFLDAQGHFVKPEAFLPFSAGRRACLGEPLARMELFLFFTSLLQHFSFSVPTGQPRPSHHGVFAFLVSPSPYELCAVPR

As for `FC(F)(F)c1cccc(C2=CCN(CCc3ccc4ccccc4c3)CC2)c1`, the Potency result in test [1], in test [2], in test [3], in [4], in test [5] and in test [7] was “inactive” in each case. Also, the Potency result in test [9] is “inactive”. The outcome in [6] was inactive. In test [8], the Potency is 0.0098 µM (active).

`NCC(O)c1ccc(O)cc1` (centres undefined): the Potency entry in test [1], in test [2], in test [3], in test [4], in [5] and in [7] was “inactive” each time. Further, the Potency result (in [8]; in [9]; in [10]; in test [11]; with Papain (Carica papaya)) was “inactive” each time. The result in test [6] was inactive.

As to `CC/C(=C(\c1ccccc1)c1ccc(OCCN(C)C)cc1)c1ccccc1`, the Potency result in [1], in test [3] and in test [10] was “inactive” throughout. The Potency in test [2] is 7.08 µM (active); in test [12] it was 10 µM (active); in test [13] it was 49.4 µM (active).

For the molecule `O=C1Cc2cc(CCN3CCN(c4nsc5ccccc45)CC3)c(Cl)cc2N1`, the Potency result in [1], in test [2] and in [3] was “inactive” in each case.

For the molecule `CC1(C)S[C@@H]2[C@H](NC(=O)[C@H](N)c3ccccc3)C(=O)N2[C@H]1C(=O)O`, the Potency entry in test [1], in test [2] and in test [3] was “inactive” in each case.

As to `CN(C)CCOC(c1ccc(Cl)cc1)c1ccccn1` (centres undefined), the Potency entry in test [1] and in [2] was “inactive” throughout.

For `Oc1ccc(Cl)cc1Cc1ccccc1`, the Potency result in test [1], in test [2], in test [3], in test [4], in test [5] and in [10] was “inactive” in each case. In test [6], the outcome was inactive. Also, the Potency in test [8] was 29.4 µM (active); in test [9] it was 9.31 µM (active) and 12.3 µM (active). Further, the activity change, negative = inhibition in test [11] is -21.8%.

Consider `Oc1cc(Cl)ccc1Oc1ccc(Cl)cc1Cl`, for which the Potency result in test [1], in test [2], in test [3], in test [4], in [5] and in test [7] was “inactive” in each case. Further, the outcome in [6] was inactive. Further, the Potency is 8.64 µM (active) and 11 µM (active) in [8]; 25.1 µM (active) in [11].

For the molecule `N[C@@H]1C[C@H]1c1ccccc1`, the Potency result in test [1], in test [2], in [3], in [4], in test [5] and in test [7] was “inactive” in each case. Also, in test [11], the Potency entry was “inactive”. Besides, in test [6], the outcome was inactive. In addition, the Potency in test [9] is 21.9 µM (active). Besides, the activity change, negative = inhibition in test [11] is -29.3%.

In the case of `Cc1cccc(C)c1NC1=NCCCS1`, the Potency entry in [1], in [2], in test [3], in test [4], in test [5] and in test [7] was “inactive” each time. In addition, the Potency result (in test [9]; in the test with Papain (Carica papaya)) was “inactive” in each case. For the same molecule, the result in test [6] was inactive. The Potency in test [8] was 15.5 µM (active). For the same molecule, the activity change, negative = inhibition in [11] is -11.5%.

As for `O=C1CC[C@@]2(O)[C@H]3Cc4ccc(O)c5c4[C@@]2(CCN3CC2CC2)[C@H]1O5`, the Potency entry in test [1], in [2], in test [3], in test [4], in test [5] and in test [7] was “inactive” in each case. Moreover, the Potency result in test [9] and in test [10] was “inactive” in each case. In test [6], the outcome was inactive. Further, the activity change, negative = inhibition in test [11] was -8.92%.

In the case of `CCCSc1ccc2nc(NC(=O)OC)[nH]c2c1`, the Potency entry in test [1] and in test [2] was “inactive” each time.

Consider `Cc1ncc(CNC(=O)N(CCCl)N=O)c(N)n1`, for which the Potency result in test [1], in test [2], in [3], in [4], in [5] and in [7] was “inactive” each time. For the same molecule, the Potency result (in [11]; with Papain (Carica papaya)) was “inactive” each time. Further, the outcome in test [6] was inactive.

Take `O=C1Nc2ccc(Cl)cc2[C@@](C#CC2CC2)(C(F)(F)F)O1`: the Potency entry in test [1], in test [2], in [3] and in [12] was “inactive” each time.

As to `Cc1ccc(-c2cc(C(F)(F)F)nn2-c2ccc(S(N)(=O)=O)cc2)cc1`, the Potency entry in [1], in test [2], in test [3], in test [12] and in test [10] was “inactive” throughout. The activity change, negative = inhibition in test [11] was -19.2%.

For the molecule `Clc1ccc2c(c1)C(N1CCNCC1)=Nc1ccccc1O2`, the Potency entry in [1], in test [2], in test [3] and in test [12] was “inactive” each time. The activity change, negative = inhibition in test [11] was -2.85%.

In the case of `C#CCN(C)[C@H](C)Cc1ccccc1`, the Potency result in test [1], in [2], in [3], in test [4], in [5] and in test [7] was “inactive” each time. Further, the Potency result in test [9], in test [10] and in test [11] was “inactive” in each case. Besides, in [6], the outcome was inactive. Besides, the Potency in [8] is 13.8 µM (active). Besides, in test [11], the activity change, negative = inhibition is -14%.

As to `CC(C)c1nc(CN(C)C(=O)N[C@H](C(=O)N[C@@H](Cc2ccccc2)C[C@H](O)[C@H](Cc2ccccc2)NC(=O)OCc2cncs2)C(C)C)cs1`, the Potency result in [1], in test [2], in test [3] and in test [10] was “inactive” throughout.

With `CS(=O)(=O)CCNCc1ccc(-c2ccc3ncnc(Nc4ccc(OCc5cccc(F)c5)c(Cl)c4)c3c2)o1`, the Potency result in test [1], in [2], in test [3] and in test [10] was “inactive” throughout.

Consider `CCOC(=O)[C@H](CCc1ccccc1)N[C@@H](C)C(=O)N1Cc2ccccc2C[C@H]1C(=O)O`, for which the Potency result in test [1], in [2], in [3] and in [10] was “inactive” each time.

On to `Cn1cc(C2=C(c3cn(C4CCN(Cc5ccccn5)CC4)c4ccccc34)C(=O)NC2=O)c2ccccc21`, for which the Potency entry in test [1], in [2], in [3], in test [5], in test [8] and in [10] was “inactive” throughout. Moreover, in test [6], the result was inactive. Further, in [9], the Potency is 3.09 µM (active).

Regarding `COCCCOc1cc(C[C@@H](C[C@H](N)[C@@H](O)C[C@H](C(=O)NCC(C)(C)C(N)=O)C(C)C)C(C)C)ccc1OC`, the Potency result in [1], in test [2], in test [3] and in test [10] was “inactive” in each case.

On to `COc1cc2nc(N3CCN(C(=O)C4CCCO4)CC3)nc(N)c2cc1OC` (centres undefined), for which the Potency result in [1], in test [2], in test [3] and in test [10] was “inactive” throughout.

Take `COc1nc(N)nc2c1ncn2[C@@H]1O[C@H](CO)[C@@H](O)[C@@H]1O`: the Potency result in test [1], in [2], in test [3] and in test [10] was “inactive” each time.

Turning to `CCN(CC)C(=O)N[C@@H]1C=C2c3cccc4[nH]cc(c34)C[C@@H]2N(C)C1`, the Potency entry in test [1], in test [2], in test [3], in [7] and in test [10] was “inactive” each time. For the same molecule, the result in test [6] was inactive.

As for `CC(C)(C#N)c1cc(Cn2cncn2)cc(C(C)(C)C#N)c1`, the Potency result in test [1], in test [2], in test [3] and in [10] was “inactive” throughout.

As to `CCN1CCN(C(=O)N[C@@H](C(=O)N[C@@H]2C(=O)N3C(C(=O)O)=C(CSc4nnnn4C)CS[C@H]23)c2ccc(O)cc2)C(=O)C1=O`, the Potency entry in test [1], in test [2], in test [3] and in [10] was “inactive” each time.

In the case of `CN(C)CCc1c[nH]c2ccc(C[C@H]3COC(=O)N3)cc12`, the Potency result in test [1], in test [2], in test [3] and in [10] was “inactive” throughout.

Regarding `C=C1C[C@@H]2[C@H](CC[C@]3(C)C(=O)CC[C@@H]23)[C@@]2(C)C=CC(=O)C=C12`, the Potency entry in test [1], in [2], in test [3], in test [4], in test [5] and in [8] was “inactive” each time. Besides, the Potency result in test [10] was “inactive”.

Take `CC12CC3CC(C)(C1)CC(N)(C3)C2`: the Potency result in [1], in [2], in test [3] and in [10] was “inactive” in each case.

The record behind these values is PubChem BioAssay (NCATS).
